Test results published in PubChem BioAssay AID1159580 (chemical genetic matrix, 2015).
“And” between values parts separate entries of the source, which are not always exact repeats. Equal entries are not always repeated. Hit rate of the full screen: of about 5,500 compounds, about 2,000 (36%) were called active. Another 18% or so got no clear call; they are omitted. No stated cut-off is given here; in the data, active means normalized growth mostly below about 0.91 (no sharp cut-off); inconclusive means no clear call, values can overlap the other calls; inactive means mostly above about 0.92. The list shows a part of the results.

Assay: chemical genetic growth profiling, strain panel (AID 1159580);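 further: tested at 20 µM; growth read once vehicle control cultures reached saturation at 30 °C; 1 = growth at the plate median or of vehicle wells; lower values mean less growth of the strain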
Details: S. cerevisiae deletion strains, growth OD

Measured: normalized growth

COc1cc(OC)c2c(=O)c(OC)c(-c3ccc(OC)c(OC)c3)oc2c1
inactive: locus YAL021C, strain ccr4, active compounds read low 1.01 | locus YAL026C, strain drs2, active compounds read low 1.02 | locus YAL030W, strain snc1, active compounds read low 1.02 | locus YBL061C, strain skt5, active compounds read low 1 | locus YBR009C, strain hhf1, active compounds read low 1.01 | locus YBR021W, strain FUR4, active compounds read low 0.952 | locus YBR023C, strain chs3, active compounds read low 1.01 | locus YBR171W, strain sec66, active compounds read low 1.04 | locus YBR229C, strain ROT2, active compounds read low 1 | locus YBR231C, strain swc5, active compounds read low 1 | locus YBR279W, strain paf1, active compounds read low 1.02 | locus YCL011C, strain gbp2, active compounds read low 1.01 | locus YCL016C, strain dcc1, active compounds read low 1.01 | locus YCL029C, strain bik1, active compounds read low 1.01 | locus YCL061C, strain MRC1, active compounds read low 1.02 | locus YCL069W, strain vba3, active compounds read low 1.02 | locus YCR088W, strain abp1, active compounds read low 1.03 | locus YDL005C, strain med2, active compounds read low 1.02 | locus YDL035C, strain GPR1, active compounds read low 0.996 | locus YDL040C, strain nat1, active compounds read low 1.01 | locus YDL074C, strain BRE1, active compounds read low 0.995 | locus YDL101C, strain DUN1, active compounds read low 1 | locus YDL185W, strain tfp1, active compounds read low 1.01 | locus YDL192W, strain arf1, active compounds read low 0.987 | locus YDR001C, strain nth1, active compounds read low 1.02 | locus YDR069C, strain doa4, active compounds read low 1.02 | locus YDR101C, strain arx1, active compounds read low 1.01 | locus YDR137W, strain rgp1, active compounds read low 1.06 | locus YDR150W, strain NUM1, active compounds read low 0.998 | locus YDR159W, strain sac3, active compounds read low 1.02 | locus YDR162C, strain NBP2, active compounds read low 0.98 | locus YDR195W, strain ref2 1.04 | locus YDR297W, strain sur2, active compounds read low 1.01 | locus YDR318W, strain mcm21, active compounds read low 0.977 | locus YDR334W, strain swr1, active compounds read low 1.02 | locus YDR335W, strain msn5, active compounds read low 1.03 | locus YDR388W, active compounds read low 0.995 | locus YDR392W, strain spt3, active compounds read low 0.91 | locus YDR502C, strain sam2, active compounds read low 1.01 | locus YEL003W, strain gim4, active compounds read low 1.02 | locus YEL037C, strain rad23, active compounds read low 1.02 | locus YEL061C, strain CIN8 (second series), active compounds read low 1.02 | locus YEL061C, strain CIN8, active compounds read low 1 | locus YER015W, strain faa2, active compounds read low 1.01 | locus YER016W, strain bim1, active compounds read low 1.01 | locus YER110C, active compounds read low 1.02 | locus YER111C, strain swi4, active compounds read low 1.03 | locus YER155C, strain BEM2 (second series), active compounds read low 1.02 | locus YER155C, strain BEM2, active compounds read low 1 | locus YER167W, strain BCK2, active compounds read low 1 | locus YFR010W, strain ubp6, active compounds read low 1.03 | locus YGL078C, strain dbp3, active compounds read low 1.02 | locus YGL086W, strain mad1, active compounds read low 1.01 | locus YGL167C, strain pmr1, active compounds read low 1 | locus YGL173C, strain kem1, active compounds read low 1.01 | locus YGL227W, strain vid30, active compounds read low 1.02 | locus YGL240W, strain doc1, active compounds read low 1.03 | locus YGL248W, strain PDE1, active compounds read low 0.97 | locus YGL253W, strain hxk2, active compounds read low 1.02 | locus YGR078C, strain PAC10, active compounds read low 0.958 | locus YGR135W, strain pre9, active compounds read low 0.968 | locus YGR252W, strain gcn5, active compounds read low 0.915 | locus YHR013C, strain ard1, active compounds read low 1.01 | locus YHR027C, strain rpn1, active compounds read low 1.01 | locus YHR030C, strain SLT2, active compounds read low 1.01 and 0.976 | locus YHR079C, strain IRE1 (second series), active compounds read low 1.02 | locus YHR079C, strain IRE1, active compounds read low 0.992 | locus YHR094C, strain hxt1, active compounds read low 1.01 | locus YHR129C, strain ARP1, active compounds read low 0.992 | locus YHR142W, strain chs7, active compounds read low 1.01 | locus YHR200W, strain rpn10, active compounds read low 1 | locus YIL066C, strain RNR3, active compounds read low 0.982 | locus YIL073C, strain SPO22, active compounds read low 1.03 | locus YIL125W, strain kgd1, active compounds read low 1.02 | locus YIR030C, strain dcg1, active compounds read low 1 | locus YJL092W, strain hpr5, active compounds read low 1.02 | locus YJL095W, strain BCK1 (second series), active compounds read low 1.01 | locus YJL095W, strain BCK1, active compounds read low 0.934 and 1 | locus YJL115W, strain asf1, active compounds read low 1.02 | locus YJL129C, strain trk1, active compounds read low 1.01 | locus YJL134W, strain LCB3, active compounds read low 1.01 | locus YJL154C, strain vps35, active compounds read low 1 | locus YJL164C, strain tpk1, active compounds read low 1.01 | locus YJL166W, strain qcr8, active compounds read low 1 | locus YJL168C, strain set2, active compounds read low 1.02 | locus YJL187C, strain SWE1 (second series), active compounds read low 0.996 | locus YJL187C, strain SWE1, active compounds read low 1.01 | locus YJR043C, strain POL32, active compounds read low 1 | locus YJR066W, strain TOR1, active compounds read low 0.941 | locus YJR075W, strain HOC1, active compounds read low 0.986 | locus YKL009W, strain mrt4, active compounds read low 1.02 | locus YKL068W, active compounds read low 1 | locus YKL085W, strain MDH1 (second series), active compounds read low 0.997 | locus YKL085W, strain MDH1, active compounds read low 0.997 | locus YKL160W, strain elf1, active compounds read low 0.995 | locus YKR001C, strain vps1, active compounds read low 0.994 | locus YKR026C, strain gcn3, active compounds read low 0.997 | locus YKR091W, strain srl3, active compounds read low 1.02 | locus YLL001W, strain dnm1, active compounds read low 1.03 | locus YLL026W, active compounds read low 1.01 | locus YLL041C, strain sdh2, active compounds read low 1.01 | locus YLR027C, strain aat2, active compounds read low 1.01 | locus YLR039C, strain RIC1, active compounds read low 0.976 | locus YLR058C, strain SHM2, active compounds read low 0.984 | locus YLR102C, strain apc9, active compounds read low 1.01 | locus YLR113W, strain HOG1, active compounds read low 0.978 | locus YLR221C, strain rsa3, active compounds read low 1.01 | locus YLR258W, strain gsy2, active compounds read low 1.02 | locus YLR262C, strain YPT6 (second series), active compounds read low 1.08 | locus YLR262C, strain YPT6, active compounds read low 0.984 | locus YLR268W, strain sec22, active compounds read low 1.03 | locus YLR320W, strain mms22, active compounds read low 0.985 | locus YLR330W, strain CHS5, active compounds read low 1.01 | locus YLR342W, strain FKS1 (second series), active compounds read low 0.973 | locus YLR342W, strain FKS1, active compounds read low 1.01 | locus YLR357W, strain rsc2, active compounds read low 1.02 | locus YLR370C, strain arc18, active compounds read low 1.01 | locus YLR371W, strain rom2, active compounds read low 1.02 | locus YLR384C, strain iki3, active compounds read low 1.01 | locus YLR418C, strain cdc73, active compounds read low 0.954 | locus YML016C, strain PPZ1, active compounds read low 0.992 | locus YML032C, strain rad52, active compounds read low 0.987 | locus YML120C, strain ndi1, active compounds read low 1.02 | locus YML124C, strain tub3, active compounds read low 1 | locus YMR058W, strain fet3, active compounds read low 1.03 | locus YMR078C, strain ctf18, active compounds read low 1.01 | locus YMR125W, strain sto1, active compounds read low 1.03 | locus YMR129W, active compounds read low 1.03 | locus YMR205C, strain PFK2, active compounds read low 1.03 | locus YMR223W, strain ubp8, active compounds read low 0.972 | locus YMR231W, strain pep5, active compounds read low 1.02 | locus YMR263W, strain SAP30, active compounds read low 0.996 | locus YMR307W, strain GAS1, active compounds read low 0.981 | locus YNL067W, strain RPL9B, active compounds read low 1 | locus YNL071W, strain lat1, active compounds read low 1.01 | locus YNL153C, strain GIM3, active compounds read low 0.972 | locus YNL183C, strain NPR1, active compounds read low 0.926 | locus YNL209W, strain ssb2, active compounds read low 1.01 | locus YNL233W, strain BNI4, active compounds read low 0.955 | locus YNL248C, strain rpa49, active compounds read low 1.02 | locus YNL250W, strain rad50, active compounds read low 1.03 | locus YNL271C, strain bni1, active compounds read low 1.02 | locus YNL298W, strain CLA4, active compounds read low 0.998 | locus YNL307C, strain MCK1, active compounds read low 1.01 | locus YNL322C, strain KRE1 (second series), active compounds read low 1.02 | locus YNR049C, strain mso1, active compounds read low 1.02 | locus YNR052C, strain pop2, active compounds read low 0.993 | locus YOL006C, strain TOP1, active compounds read low 1.03 | locus YOL012C, strain htz1 0.947 | locus YOL147C, strain pex11, active compounds read low 1.02 | locus YOR001W, strain rrp6, active compounds read low 1.01 | locus YOR061W, strain CKA2, active compounds read low 1.01 | locus YOR069W, strain VPS5, active compounds read low 1.01 | locus YOR070C, strain gyp1, active compounds read low 1.03 | locus YOR080W, strain dia2, active compounds read low 1.01 | locus YOR083W, strain WHI5, active compounds read low 0.997 | locus YOR106W, strain vam3, active compounds read low 0.992 | locus YOR136W, strain idh2, active compounds read low 1.02 | locus YOR144C, strain elg1, active compounds read low 1.01 | locus YOR184W, strain ser1, active compounds read low 0.992 | locus YOR231W, strain MKK1, active compounds read low 1.01 | locus YOR265W, strain rbl2, active compounds read low 1 | locus YOR270C, strain vph1, active compounds read low 1.09 | locus YOR290C, strain snf2, active compounds read low 1 | locus YOR316C, strain cot1, active compounds read low 1.01 | locus YPL051W, strain arl3, active compounds read low 0.993 | locus YPL078C, strain atp4, active compounds read low 1.02 | locus YPL106C, strain sse1, active compounds read low 0.999 | locus YPL240C, strain hsp82, active compounds read low 1 | locus YPL256C, strain CLN2, active compounds read low 0.976 | locus YPR119W, strain clb2, active compounds read low 1.01 | locus YPR141C, strain kar3, active compounds read low 1.02 | locus YPR163C, strain tif3, active compounds read low 1 | locus YPR167C, strain met16, active compounds read low 1.04 | strain wtn01, active compounds read low 1.04
